Test results reported in PubChem BioAssay (Tox21).
Inconclusive results are not listed. The source made the active and inactive calls. Unless noted, calls come from the whole dose curve.

What was measured:
[1] = Nuclear factor erythroid 2-related factor 2/antioxidant responsive element (Nrf2/ARE) small molecule agonists: qHTS cell viability counter screen in human keratinocytes (AID 1919968; active = well fitted curve in the direction sought with a large enough effect in the repeat runs; an effect the other way counts as inactive or inconclusive; note: nearly all actives have a fitted effect of over 55% in size; note: potency is the fitted concentration of half-maximal effect)
Method in brief: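 KeratinoSens HaCaT cells, 1,500/well, preincubated 5 h, then exposed to compounds in DMSO for 23 h at 37 C/5% CO2. Viability read as CellTiter-Fluor fluorescence after 1 h, in the same wells as the ARE-luciferase read.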

[2] = target: Gonadotropin-releasing hormone receptor (Homo sapiens) (UniProt P30968); experiment: Human gonadotropin-releasing hormone receptor (GnRHR) small molecule agonists, calcium flux assay in GnRHR-HEK293 cells (AID 1920063); note: % is set by controls: 0 for no effect and ±100 for the full control effect; nearly all actives have a fitted effect of over 35% in size
Method in brief: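 HEK293 cells stably expressing human GnRHR were dye-loaded for 1 h at 37 C. Compound was added in agonist mode and fluorescence (Ex/Em 480/540) recorded kinetically for 3 min. Fifteen concentrations, triplicates.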

[3] = target: KiSS-1 receptor (Homo sapiens) (UniProt Q969F8); experiment: Human kisspeptin (KISS1R) small molecule agonists, calcium flux assay in KISS1R-HEK293 cells (AID 1920064; active = well fitted curve in the direction sought with a large enough effect in the repeat runs; an effect the other way counts as inactive or inconclusive; note: % is set by controls: 0 for no effect and ±100 for the full control effect)
Method in brief: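 HEK293 cells stably expressing human KISS1R were loaded with calcium dye for 1 h at 37 C, then given compound; fluorescence (Ex/Em 480/540) was read kinetically for 3 min. Fifteen concentrations, triplicate.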

[4] = G protein-coupled receptor (GPCR) small molecule agonists, calcium flux assay: HEK293 wild type cell line counter screen (AID 1920065); note: % is set by controls: 0 for no effect and ±100 for the full control effect
Method in brief: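 Wild-type HEK293 cells plated 18 h, loaded with calcium dye 1 h at 37 C, then compounds added in agonist mode (ATP as positive control). Kinetic fluorescence Ex/Em 480/540 recorded 3 min at 1 sec intervals; 15 concentrations, triplicate.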

[5] = p53 small molecule agonists, cell-based qHTS assay with human liver microsomes (AID 1963577);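 note: p53 response element beta-lactamase reporter cells with liver microsomes plus NADPH; % is set by controls: 0 for no effect and ±100 for the full control effect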
Method in brief: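 HLM-supplemented p53RE-bla reporter assay: 16 h compound exposure at 37 C, microsomes and NADPH each 0.5 mg/mL final, read by fluorescence intensity.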

[6] = p53 small molecule agonists, cell-based qHTS assay with rat liver microsomes (AID 1963578); note: % is set by controls: 0 for no effect and ±100 for the full control effect
Method in brief: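 Quantitative HTS of the Tox21 10K library: p53RE-bla cells, rat liver microsomes plus NADPH at 0.5 mg/mL final each, 16 h at 37 C, beta-lactamase fluorescence detection.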

[7] = p53 small molecule agonists, cell-based qHTS assay with human liver microsomes: qHTS cell viability counter screen (AID 1963579); note: nearly all actives have a fitted effect of over 45% in size; note: potency is the fitted concentration of half-maximal effect
Method in brief: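 Viability of p53RE-bla cells is measured as CellTiter-Glo luminescence following a 16 h, 37 C incubation with compound, liver microsomes from human donors and NADPH.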

[8] = p53 small molecule agonists, cell-based qHTS assay with rat liver microsomes: qHTS cell viability counter screen (AID 1963580); note: nearly all actives have a fitted effect of over 45% in size; note: potency is the fitted concentration of half-maximal effect
Method in brief: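 Viability is assessed in parallel with the p53 reporter read: HCT-116 p53RE-bla cells receive compounds plus rat microsomes and NADPH (0.5 mg/mL final apiece), incubate 16 h at 37 C, and then CellTiter-Glo luminescence is recorded.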

[9] = p53 small molecule agonists, cell-based qHTS assay: qHTS cell viability counter screen (AID 1963581); note: % is set by controls: 0 for no effect and ±100 for the full control effect; nearly all actives have a fitted effect of over 45% in size
Method in brief: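 p53RE-bla HCT-116 cells, compounds added 5 h after plating and incubated 16 h at 37 C. Cytotoxicity measured in the same wells as intracellular ATP by CellTiter-Glo luminescence after 30 min at room temperature.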

[10] = p53 small molecule agonists, cell-based qHTS assay (AID 1963582; active = well fitted activation curve with a large enough effect in the signal ratio in the repeat runs, not every such curve was filed as active; the % refers to the signal ratio; note: % is set by controls: 0 for no effect and ±100 for the full control effect)
Method in brief: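 p53RE-bla reporter cells, compounds added in DMSO after 5 h plating, incubated 16 h at 37 C. Beta-lactamase read via 2 h room-temperature LiveBLAzer B/G FRET substrate, fluorescence intensity.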

[11] = target: 5-hydroxytryptamine receptor 2A (Homo sapiens) (UniProt P28223); experiment: 5-hydroxytryptamine receptor 2A (HTR2A) small molecule antagonists, cell-based qHTS assay (AID 1963586); note: nearly all actives have a fitted effect of over 45% in size; note: potency is the fitted concentration of half-maximal effect
Method in brief: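 Antagonist-mode intracellular calcium assay: DOI (4 nM) added after 5 min compound pre-incubation at room temperature to dye-loaded HTR2A-CHO cells. Fluorescence followed for 3 min, sampled every second.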

[12] = target: 5-hydroxytryptamine receptor 2A (Homo sapiens) (UniProt P28223); experiment: 5-hydroxytryptamine receptor 2A (HTR2A) small molecule agonists, cell-based qHTS assay (AID 1963587); note: nearly all actives have a fitted effect of over 30% in size; note: potency is the fitted concentration of half-maximal effect
Method in brief: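 CHO cells stably expressing human HTR2A, plated 18 h, loaded with calcium dye 1 h at 37 C. Agonist mode: compounds added and intracellular calcium fluorescence recorded kinetically for 2 min at 1 sec intervals.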

[13] = target: Muscarinic acetylcholine receptor M1 (Homo sapiens) (UniProt P11229); experiment: Cholinergic receptor muscarinic 1 (CHRM1) small molecule antagonists, cell-based qHTS assay (AID 1963588); note: % is set by controls: 0 for no effect and ±100 for the full control effect; nearly all actives have a fitted effect of over 40% in size
Method in brief: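 CHRM1-CHO calcium-flux assay, antagonist mode. Cells were seeded 18 h, dye-loaded 1 h at 37 C and given compound for 5 min at RT, then acetylcholine was added at 50nM. FDSS fluorescence was read 3 min; 15 concentrations, three runs.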

[14] = target: Muscarinic acetylcholine receptor M1 (Homo sapiens) (UniProt P11229); experiment: Cholinergic receptor muscarinic 1 (CHRM1) small molecule agonists, cell-based qHTS assay (AID 1963589); note: % is set by controls: 0 for no effect and ±100 for the full control effect; nearly all actives have a fitted effect of over 35% in size
Method in brief: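 CHO cells stably expressing human CHRM1 were loaded with calcium dye for 1 h at 37 C, then compound was added in agonist mode. Intracellular calcium fluorescence was followed kinetically at 1 s intervals. Fifteen concentrations were tested in three independent runs.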

[15] = target: Beta-2 adrenergic receptor (Homo sapiens) (UniProt P07550); experiment: Adrenergic beta2 receptor (ADRB2) small molecule antagonists, cell-based qHTS assay (AID 1963592); note: nearly all actives have a fitted effect of over 50% in size; note: potency is the fitted concentration of half-maximal effect
Method in brief: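 Cells (CHO, stable ADRB2 overexpression) incubated 18-20hr at 37C; compounds added from DMSO; agonist mix (1nM isoproterenol, 100uM IBMX, 25uM Ro-20-1724) added; 0.5hr RT; d2-cAMP and anti-cAMP-cryptate added; 1hr RT; 665/615 nm read.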

[16] = target: D(2) dopamine receptor (Homo sapiens) (UniProt P14416); experiment: Dopamine D2 receptor (DRD2) small molecule agonists, cell-based qHTS assay (AID 1963594); note: % is set by controls: 0 for no effect and ±100 for the full control effect; nearly all actives have a fitted effect of over 35% in size
Method in brief: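 HEK293 cells stably expressing human DRD2, pre-treated with PDE inhibitor Ro20-1724 (0.1 mM final) and compound 10 min at room temperature, then stimulated with NKH477 (200nM […]) for 30 min. cAMP read by HTRF (665/620 nm).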

[17] = cAMP Responsive Elements (CRE) small molecule agonists, cell-based qHTS assay (AID 1963590); note: % is set by controls: 0 for no effect and ±100 for the full control effect
Method in brief: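 CRE-bla HEK 293T cells, 2,000/well in DMEM with 10% dialyzed FBS and 25 mM HEPES, pre-incubated 18 h at 37 C, then exposed to compound 3 h at 37 C. Beta-lactamase reporter read with LiveBLAzer B/G FRET substrate after 2 h at room temperature.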

[18] = cAMP Responsive Elements (CRE) small molecule antagonists, cell-based qHTS assay (AID 1963591; active = well fitted inhibition curve with a large enough effect in the signal ratio in the repeat runs, not every such curve was filed as active; the % refers to the signal ratio; note: % is set by controls: 0 for no effect and ±100 for the full control effect)
Method in brief: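 CRE-bla HEK293T cells plated 18 h, then given compound plus NKH477 at 0.25 uM final for 3 h at 37C. Beta-lactamase reporter read with LiveBLAzer B/G FRET substrate after 2 h at room temperature.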

[19] = target: D(2) dopamine receptor (Homo sapiens) (UniProt P14416); experiment: Dopamine D2 receptor (DRD2) small molecule antagonists, cell-based qHTS assay (AID 1963595; active = well fitted inhibition curve with a large enough effect in the signal ratio in the repeat runs, with a control signal flat; the % refers to the signal ratio; note: potency is the fitted concentration of half-maximal effect)
Method in brief: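 Antagonism was scored as restored cAMP in HEK293-DRD2 cells. These cells were stimulated with 200 nM NKH477 and 12 nM quinpirole for 30 min at room temperature, in the presence of 0.1 mM Ro20-1724.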

[20] = Nuclear factor erythroid 2-related factor 2/antioxidant responsive element (Nrf2/ARE) small molecule agonists: luciferase reporter gene qHTS assay in human keratinocytes (AID 1919969); note: potency is the fitted concentration of half-maximal effect; nearly all actives have a fitted effect of over 35% in size

5-hydroxytryptamine receptor 2A (Homo sapiens), sequence (P28223 whole entry, looked up): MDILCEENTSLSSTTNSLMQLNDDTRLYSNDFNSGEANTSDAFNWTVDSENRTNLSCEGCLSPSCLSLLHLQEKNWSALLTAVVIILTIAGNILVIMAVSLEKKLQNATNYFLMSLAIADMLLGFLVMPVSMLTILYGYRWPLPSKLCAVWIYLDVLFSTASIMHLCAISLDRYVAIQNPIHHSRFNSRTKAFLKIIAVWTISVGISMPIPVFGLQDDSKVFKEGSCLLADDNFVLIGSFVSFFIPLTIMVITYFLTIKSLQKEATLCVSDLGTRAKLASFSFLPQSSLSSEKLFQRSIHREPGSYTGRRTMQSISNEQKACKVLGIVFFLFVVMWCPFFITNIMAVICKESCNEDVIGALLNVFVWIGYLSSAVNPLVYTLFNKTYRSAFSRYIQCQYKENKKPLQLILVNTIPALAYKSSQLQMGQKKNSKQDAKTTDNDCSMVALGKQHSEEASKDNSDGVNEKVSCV
Beta-2 adrenergic receptor (Homo sapiens), sequence (P07550 whole entry, looked up): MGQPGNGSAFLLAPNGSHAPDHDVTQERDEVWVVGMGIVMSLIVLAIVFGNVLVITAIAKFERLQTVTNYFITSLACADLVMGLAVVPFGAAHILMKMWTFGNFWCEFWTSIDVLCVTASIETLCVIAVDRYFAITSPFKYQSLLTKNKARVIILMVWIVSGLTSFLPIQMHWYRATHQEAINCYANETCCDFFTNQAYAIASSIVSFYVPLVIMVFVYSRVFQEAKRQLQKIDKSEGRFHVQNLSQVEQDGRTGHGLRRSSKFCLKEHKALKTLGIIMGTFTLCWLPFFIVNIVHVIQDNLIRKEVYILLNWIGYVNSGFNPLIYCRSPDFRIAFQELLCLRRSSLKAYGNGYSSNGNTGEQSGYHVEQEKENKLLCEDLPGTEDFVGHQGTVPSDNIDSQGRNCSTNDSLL
Muscarinic acetylcholine receptor M1 (Homo sapiens), sequence (P11229 whole entry, looked up): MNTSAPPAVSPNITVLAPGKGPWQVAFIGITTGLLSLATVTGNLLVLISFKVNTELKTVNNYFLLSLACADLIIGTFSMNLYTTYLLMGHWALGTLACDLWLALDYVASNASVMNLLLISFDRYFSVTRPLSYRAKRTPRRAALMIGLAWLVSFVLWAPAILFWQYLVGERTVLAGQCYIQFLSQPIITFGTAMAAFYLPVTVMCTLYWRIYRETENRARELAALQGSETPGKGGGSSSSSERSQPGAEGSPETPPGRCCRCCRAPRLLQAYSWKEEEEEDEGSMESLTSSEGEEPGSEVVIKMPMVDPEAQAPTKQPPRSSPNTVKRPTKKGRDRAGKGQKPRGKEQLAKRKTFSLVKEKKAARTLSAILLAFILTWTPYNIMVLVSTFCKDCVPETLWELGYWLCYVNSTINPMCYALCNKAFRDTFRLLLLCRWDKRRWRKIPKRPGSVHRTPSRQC
KiSS-1 receptor (Homo sapiens), sequence (Q969F8 whole entry, looked up): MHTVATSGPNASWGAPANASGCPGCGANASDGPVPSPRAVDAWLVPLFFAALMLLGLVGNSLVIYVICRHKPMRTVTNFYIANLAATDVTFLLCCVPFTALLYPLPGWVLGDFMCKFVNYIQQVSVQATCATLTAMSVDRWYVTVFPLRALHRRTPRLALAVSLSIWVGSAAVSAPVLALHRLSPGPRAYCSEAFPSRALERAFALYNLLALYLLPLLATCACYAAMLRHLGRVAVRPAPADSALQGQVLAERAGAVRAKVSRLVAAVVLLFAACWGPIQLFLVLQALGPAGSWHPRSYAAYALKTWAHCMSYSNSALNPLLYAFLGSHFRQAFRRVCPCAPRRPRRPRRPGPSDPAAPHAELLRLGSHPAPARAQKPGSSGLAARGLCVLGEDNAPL
D(2) dopamine receptor (Homo sapiens), sequence (P14416 whole entry, looked up): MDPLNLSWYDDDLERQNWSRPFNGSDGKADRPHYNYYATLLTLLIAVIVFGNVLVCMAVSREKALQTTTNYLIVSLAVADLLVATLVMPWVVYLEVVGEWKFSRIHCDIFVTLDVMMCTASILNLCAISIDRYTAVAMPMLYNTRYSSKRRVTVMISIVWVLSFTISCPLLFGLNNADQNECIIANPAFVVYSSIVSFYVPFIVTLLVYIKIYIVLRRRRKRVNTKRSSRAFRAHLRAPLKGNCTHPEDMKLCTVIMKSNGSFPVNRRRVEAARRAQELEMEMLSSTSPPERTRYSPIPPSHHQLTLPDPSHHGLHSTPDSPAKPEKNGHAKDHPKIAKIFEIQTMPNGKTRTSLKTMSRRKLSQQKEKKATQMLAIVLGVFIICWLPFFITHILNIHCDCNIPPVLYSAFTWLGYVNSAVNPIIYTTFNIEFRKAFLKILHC
Gonadotropin-releasing hormone receptor (Homo sapiens), sequence (P30968 whole entry, looked up): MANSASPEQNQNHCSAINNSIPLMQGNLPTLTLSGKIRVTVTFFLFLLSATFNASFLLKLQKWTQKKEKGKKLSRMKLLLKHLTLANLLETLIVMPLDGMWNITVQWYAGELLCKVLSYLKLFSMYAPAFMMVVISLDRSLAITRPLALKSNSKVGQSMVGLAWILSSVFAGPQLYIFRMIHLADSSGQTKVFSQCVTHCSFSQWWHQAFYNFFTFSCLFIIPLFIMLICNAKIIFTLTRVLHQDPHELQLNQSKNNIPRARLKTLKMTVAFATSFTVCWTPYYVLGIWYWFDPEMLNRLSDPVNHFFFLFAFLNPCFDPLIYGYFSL

COC1=CC(=O)O[C@@H](/C=C/c2ccccc2)C1
inactive: Potency [1] | Potency [2] | Potency [3] | Potency [4] | Potency [5] | Potency [6] | Potency [7] | Potency [8] | Potency [9] | Potency [10] | Potency [11] | Potency [12] | Potency [13] | Potency [14] | Potency [15] | Potency [16]

O=[N+]([O-])C(Br)Br
active: Potency [11] 37.6 µM | Potency [12] 55 µM
inactive: Potency [1] | Potency [2] | Potency [3] | Potency [4] | Potency [5] | Potency [6] | Potency [7] | Potency [8] | Potency [9] | Potency [10] | Potency [13] | Potency [14] | Potency [17] | Potency [18] | Potency [16] | Potency [19]

[Cl][Sn]([c]1ccccc1)([c]1ccccc1)[c]1ccccc1
inactive: activation [4] 4.28% [at 11.8 µM] | activation [6] -5.37% [at 13.6 µM] | activity, negative = inhibition [11] -29.3% [at 12.7 µM] | activation [14] 2.71% [at 15.8 µM] | activity change, negative = inhibition [15] 1.04% [at 19 µM] | activation [16] 8.68% [at 19 µM]
active: Potency [1] 1.03 µM | Potency [20] 0.58 µM | Potency [7] 6.14 µM | Potency [12] 10.4 µM | Potency [19] 7.3 µM

BrCCCCCCBr
inactive: Potency [1] | Potency [2] | Potency [3] | Potency [4] | Potency [5] | Potency [6] | Potency [8] | Potency [9] | Potency [10] | Potency [11] | Potency [12] | Potency [13] | Potency [14] | Potency [17] | Potency [18] | Potency [15] | Potency [16]
active: Potency [7] 20.4 µM

CC(C)N(C(=O)SC/C(Cl)=C/Cl)C(C)C
inactive: Potency [1] | Potency [2] | Potency [3] | Potency [4] | Potency [5] | Potency [6] | Potency [7] | Potency [8] | Potency [9] | Potency [10] | Potency [11] | Potency [12] | Potency [14] | Potency [17] | Potency [16] | Potency [19]

C/C(=C\c1ccccc1)[N+](=O)[O-]
active: Potency [1] 30.6 µM | Potency [8] 36.3 µM
inactive: Potency [2] | Potency [3] | Potency [4] | Potency [5] | Potency [6] | Potency [7] | Potency [9] | Potency [10] | Potency [11] | Potency [12] | Potency [13] | Potency [14] | Potency [18] | Potency [15] | Potency [19]

BrCC(Br)C1CCC(Br)C(Br)C1 (stereo unspecified)
inactive: Potency [1] | Potency [2] | Potency [3] | Potency [4] | Potency [5] | Potency [6] | Potency [7] | Potency [8] | Potency [9] | Potency [10] | Potency [11] | Potency [12] | Potency [13] | Potency [14] | Potency [17] | Potency [18] | Potency [16] | Potency [19]

CCC1COC(Cn2cncn2)(c2ccc(Cl)cc2Cl)O1 (stereo unspecified)
inactive: Potency [1] | Potency [2] | Potency [3] | Potency [4] | Potency [5] | Potency [6] | Potency [7] | Potency [8] | Potency [9] | Potency [10] | Potency [11] | Potency [12] | Potency [13] | Potency [14] | Potency [16] | Potency [19]

Oc1ccc2[nH]cc(CCCCN3CC=C(c4ccccc4)CC3)c2c1
inactive: Potency [1] | Potency [2] | Potency [3] | Potency [4] | Potency [5] | Potency [6] | Potency [7] | Potency [8] | Potency [9] | Potency [10] | Potency [12] | Potency [13] | Potency [14] | Potency [19]
active: Potency [11] 0.818 µM | Potency [15] 26.6 µM

CC(C)(CCl)C(=O)Cl
active: Potency [7] 18.2 µM
inactive: Potency [1] | Potency [2] | Potency [3] | Potency [4] | Potency [5] | Potency [6] | Potency [8] | Potency [9] | Potency [10] | Potency [11] | Potency [12] | Potency [13] | Potency [14] | Potency [17] | Potency [18] | Potency [15] | Potency [16] | Potency [19]

[O]=[Cd]
inactive: Potency [1] | Potency [2] | Potency [3] | Potency [4] | Potency [5] | Potency [6] | Potency [7] | Potency [8] | Potency [9] | Potency [10] | Potency [11] | Potency [12] | Potency [13] | Potency [14] | Potency [17] | Potency [18] | Potency [15] | Potency [16] | Potency [19]

CCC/C(=N\OCC)C1=C(O)CC(CC(C)SCC)CC1=O (stereo unspecified)
inactive: Potency [1] | Potency [2] | Potency [3] | Potency [4] | Potency [5] | Potency [6] | Potency [7] | Potency [8] | Potency [9] | Potency [10] | Potency [11] | Potency [12] | Potency [13] | Potency [14] | Potency [15] | Potency [16] | Potency [19]
